According to PubChem BioAssay:

Assay: growth of efflux-deficient E. coli DRC39 – strain DRC39, OD650, 24 h, E. coli filamentation inducers, primary screen (AID 1178);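 note: growth measured as culture turbidity by optical density at 650 nm; test concentration not given here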
Details: E. coli DRC39 acrAB, higher = more signal, called active from +8 up or from −8 down

z-score, inactive:
CC(C)OC(=O)C=C1C[C@@H](c2ccc(C#N)cc2)O[C@@H](c2ccc(C#N)cc2)O1 -0.667
CO[C@@H]1COC(=O)CC=C[C@@H](C)COC(=O)[C@H](COCc2ccccc2)NC(=O)CC=C[C@H]1C 0.489
CO[C@@H]1COC(=O)CC=C[C@@H](C)[C@@H]2C=C[C@H](O)[C@@H](COC(=O)CCC[C@H]1C)O2 0.118
O=C1[C@H]2[C@H]3[C@H](O)[C@H](O)CC(=NO[C@@H]4O[C@H](CO)[C@@H](O)[C@H](O)[C@H]4O)[C@H]3CC[C@H]2C(=O)N1Cc1ccc2c(c1)OCO2 0.76
C=CC[C@@H]1C=C[C@H](ON=Cc2ccc(C(=O)N3[C@H](c4ccc(C)cc4)[C@@H](C)CC[C@H]3C(=O)OC)cc2)[C@@H](CO)O1 0.442
COCCOC(=O)N1C(=O)[C@@]2(c3cc(C#Cc4ccc(OC)cc4)ccc31)[C@H](c1ccc(O)cc1)N1[C@H](c3ccccc3)[C@H](c3ccccc3)OC(=O)[C@H]1[C@@H]2C(N)=O 0.761
CC(C)(C)N1CC=CC23O[C@@H]4C=CCCOC(=O)C4[C@H]2C(=O)N(CCCCCO)[C@@H]3C1=O (some centres undefined) 0.251
COCCOC(=O)N1C(=O)[C@@]2(c3cc(C#Cc4ccc(OC)cc4)ccc31)[C@H](C(=O)N1CCN(c3ncccn3)CC1)[C@H]1C(=O)O[C@H](c3ccccc3)[C@H](c3ccccc3)N1[C@@H]2c1ccc(OCCO)cc1 0.178
COC(=O)[C@@H]1CC[C@H](C)[C@@H](c2ccc(C)cc2)N1C(=O)c1ccc(C=NOC(C)CN2CCCCc3nc(C)c(C)cc32)cc1 (some centres undefined) 0.419
